The record followed here is PubChem BioAssay (NCI).

Test systems include NCI-H23 lung; NCI-H226 lung; NCI-H322M lung; HOP-62 NSCLC; NCI-H460 lung; HOP-92 NSCLC; NCI-H522 lung; A549/ATCC NSCLC; 786-0 renal; COLO 205 colon; DU-145 prostate; K-562 leukemia; MALME-3M melanoma; MDA-MB-231 breast; RXF 393 renal; SF-268 CNS; SF-295 CNS; SF-539 CNS; UACC-257 melanoma; M14 melanoma.
What all share (assay): NCI-60 one-dose screen, 48 h (100 = growth as untreated, 0 = no growth, -100 = all killed)
What all share (settings): 10 µM unless noted

The panel holds about 83,000 compounds, 20% with a hit somewhere; the sample as a whole holds those more often.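 For each line, cells grew in 96-well plates with the test compound present at a single concentration for 48 hours.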 A number with no mark means an inactive call. Activity calls are given as the source filed them. The calls were made as follows: active = growth percent below 10; inactive = the rest.

`CCCCCCNC(=O)Oc1ccc(/C(=C(/C)c2ccc(OC)cc2)c2ccc(OCCN3CCCCCC3)cc2)cc1`: the growth is 20.4% with NCI-H23 lung; 81% in the test with NCI-H226 lung; 82.1% in the test on NCI-H322M lung; -9.29% (active) in the test with HOP-62 NSCLC; -67.9% (active) with NCI-H460 lung; 63.4% with HOP-92 NSCLC. Also, the growth was 82.4% with NCI-H522 lung; 45.7% with A549/ATCC NSCLC; 24.3% in the test on 786-0 renal; -60.5% (active) in the test on COLO 205 colon; 47.8% in the test on DU-145 prostate; 2.71% (active) in the test on K-562 leukemia. In addition, the growth is -34.9% (active) with MALME-3M melanoma; 6.27% (active) with MDA-MB-231 breast; -8.34% (active) in the test with RXF 393 renal; 60.3% with SF-268 CNS; -41.3% (active) in the test with SF-295 CNS; -59% (active) in the test on SF-539 CNS. Moreover, the results for the growth in the test with UACC-257 melanoma and with M14 melanoma were 9.09% (active) and -63.5% (active), respectively.
As for `O=C(CCCCCCN1CC(=O)N2[C@@H](c3ccc(Cl)s3)c3[nH]c4ccccc4c3C[C@H]2C1=O)NO`, the growth in the test with NCI-H23 lung was 41.1%; in the test with NCI-H226 lung, 68.6%; with NCI-H322M lung, 46%; in the test with HOP-62 NSCLC it was 61.5%; with NCI-H460 lung, 39.4%; in the test with HOP-92 NSCLC, 34.6%. For the same compound, the growth is 3.19% (active) with NCI-H522 lung; 73.4% with A549/ATCC NSCLC; 81.1% in the test on 786-0 renal; 54% in the test on COLO 205 colon; 57.9% in the test with DU-145 prostate; 27.5% with K-562 leukemia. The growth is 21.9% in the test on MALME-3M melanoma; 43.8% with MDA-MB-231 breast; 37.7% in the test with RXF 393 renal; 81.6% with SF-268 CNS; 37.1% in the test on SF-295 CNS; 40.9% with SF-539 CNS. In addition, the values for the growth in the test with UACC-257 melanoma and in the test on M14 melanoma were 53.4% and 51.8%, respectively.
With `Brc1cccc(-c2cc(-c3ccc4c(c3)OC=CO4)[nH]n2)c1`, the growth was 58.2% in the test with NCI-H23 lung; 78% in the test on NCI-H226 lung; 49.8% in the test on NCI-H322M lung; 58.1% in the test with HOP-62 NSCLC; 15.1% in the test on NCI-H460 lung; 96.3% with HOP-92 NSCLC. Besides, the growth was 29.4% in the test on NCI-H522 lung; 37.5% in the test on A549/ATCC NSCLC; 70.4% in the test on 786-0 renal; 36.1% in the test with COLO 205 colon; 54.8% in the test with DU-145 prostate; 13.6% with K-562 leukemia. Further, the growth was 25.6% with MALME-3M melanoma; 53.2% in the test with MDA-MB-231 breast; 60.2% with RXF 393 renal; 64.6% in the test with SF-268 CNS; 38% with SF-295 CNS; 49.3% in the test on SF-539 CNS. Moreover, the growth is 67.5% with UACC-257 melanoma and 15.7% in the test on M14 melanoma.
Regarding `O=C(N/N=C/c1cc2ccccc2nc1Cl)c1cc(-c2nc3ccccc3[nH]2)nc2ccccc12`, the growth with NCI-H23 lung is 96.2%; in the test with NCI-H226 lung, 100%; with NCI-H322M lung, 99.9%; in the test on HOP-62 NSCLC, 97.9%; in the test with NCI-H460 lung, 104%; with HOP-92 NSCLC, 72.4%. The growth in the test with NCI-H522 lung was 83.6%; with A549/ATCC NSCLC, 95.1%; with 786-0 renal, 85.3%; in the test on COLO 205 colon, 98.3%; with DU-145 prostate, 87.7%; with K-562 leukemia, 83.6%. The growth is 124% with MALME-3M melanoma; 99% in the test on MDA-MB-231 breast; 96.2% with RXF 393 renal; 87.8% in the test on SF-268 CNS; 89.7% in the test on SF-295 CNS; 103% in the test on SF-539 CNS. The growth is 118% in the test on UACC-257 melanoma and 109% in the test with M14 melanoma.
As to `Cc1ccc2c(n1)C(=O)C(Cl)=C(Nc1ccc(C(C)C)cc1)C2=O`, the growth in the test on NCI-H23 lung is -56.9% (active); in the test on NCI-H226 lung it was 61.4%; in the test with NCI-H322M lung, 84.4%; with HOP-62 NSCLC, 126%; in the test on NCI-H460 lung, 79.7%; in the test with HOP-92 NSCLC it was 17.1%. Also, the growth in the test with NCI-H522 lung was -13.7% (active); with A549/ATCC NSCLC it was 67.8%; in the test on 786-0 renal, 75.6%; in the test on COLO 205 colon it was 111%; with DU-145 prostate, 16.2%; in the test with K-562 leukemia, 0.714% (active). For the same compound, the growth with MALME-3M melanoma is -33.9% (active); in the test on MDA-MB-231 breast it was -41% (active); with RXF 393 renal it was -93.6% (active); with SF-268 CNS, 77.1%; in the test with SF-295 CNS, 82.8%; with SF-539 CNS, 96.2%. Moreover, the growth with UACC-257 melanoma is -70.3% (active); in the test on M14 melanoma, 25.6%.
For `O=C1C(SCc2ccccc2)=C(Cl)CN1c1ccccc1`, the growth is 95.6% with NCI-H23 lung; 101% with NCI-H226 lung; 97.3% in the test on NCI-H322M lung; 104% with HOP-62 NSCLC; 102% with NCI-H460 lung; 94.5% in the test with HOP-92 NSCLC. Also, the growth with NCI-H522 lung is -48.8% (active); in the test on A549/ATCC NSCLC, 106%; with 786-0 renal, 104%; in the test with COLO 205 colon it was 130%; in the test on DU-145 prostate it was 102%; in the test with K-562 leukemia, 62%. The growth in the test with MALME-3M melanoma is 94.6%; in the test with MDA-MB-231 breast, 93.1%; in the test with RXF 393 renal it was 105%; with SF-268 CNS, 105%; with SF-295 CNS, 97.8%; with SF-539 CNS it was 95%. Also, the growth in the test with UACC-257 melanoma is 106%; in the test with M14 melanoma, 97.7%.
For the compound `CCCCCN1C(=O)/C(=c2\sc3n(c2=O)C2C(NN=3)N(CC)C(=O)N2CC)c2cccc(C)c21` (stereo not given), the growth in the test on NCI-H23 lung is 70%; in the test with NCI-H226 lung, 42.4%; in the test on NCI-H322M lung, 82.7%; in the test on HOP-62 NSCLC it was 44.2%; with NCI-H460 lung, 30.9%; in the test on HOP-92 NSCLC it was 70.2%. In addition, the growth in the test on NCI-H522 lung is 30.4%; in the test on A549/ATCC NSCLC it was 68.6%; in the test with 786-0 renal, 76%; with COLO 205 colon it was 38.7%; in the test with DU-145 prostate, 76.6%; in the test on K-562 leukemia it was 16.2%. Also, the growth is 51.6% in the test with MALME-3M melanoma; 62.4% with MDA-MB-231 breast; 15.1% in the test on RXF 393 renal; 56.9% in the test with SF-268 CNS; 45% in the test with SF-295 CNS; 23.8% in the test on SF-539 CNS. The growth is 79.8% with UACC-257 melanoma and 51.4% in the test with M14 melanoma.
